# PubChem BioAssay
# The source made the active and inactive calls.
# Columns and labels:
# [1] = small molecules captured by biotinylated probe aFSTL3 – biochemical, small-molecule microarray, fluorescence 635/667, stem cell growth factor project, primary screen (AID 1064); settings: higher = more signal;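 also: measures binding of the biotinylated anti-FSTL3 antibody to printed compounds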
# [2] = binders from COS7 lysate, DM2A8 probe, primary screen, torsin A project, cell lysate, small-molecule microarray, fluorescence 635/667 (AID 1065); settings: higher = more signal, COS7 lysate expressing mutant human TOR1A
# [3] = small molecules captured by biotinylated probe aFGF2 – biochemical, small-molecule microarray, fluorescence 635/667, stem cell growth factor project, primary screen (AID 1067); settings: higher = more signal;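 also: measures binding of biotinylated aFGF2 protein to printed compounds on slides; z-score merges feature fluorescence and signal-to-noise across triplicate slides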
# [4] = small molecules captured by biotinylated probe aFGF10 – biochemical, small-molecule microarray, fluorescence 635/667, stem cell growth factor project, primary screen (AID 1071); settings: higher = more signal;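 also: score merges 667 nm spot intensity and signal to noise from triplicate slides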
# [5] = target: Neurogenic locus notch homolog protein 2 (Homo sapiens) (UniProt Q04721); assay: small molecules binding Notch2 protein – biochemical, small-molecule microarray, 635 nm fluorescence, stem cell growth factors, primary screen (AID 1073); settings: higher = more signal
# Chain of Neurogenic locus notch homolog protein 2 (Homo sapiens) (Q04721 whole entry, looked up, canonical isoform): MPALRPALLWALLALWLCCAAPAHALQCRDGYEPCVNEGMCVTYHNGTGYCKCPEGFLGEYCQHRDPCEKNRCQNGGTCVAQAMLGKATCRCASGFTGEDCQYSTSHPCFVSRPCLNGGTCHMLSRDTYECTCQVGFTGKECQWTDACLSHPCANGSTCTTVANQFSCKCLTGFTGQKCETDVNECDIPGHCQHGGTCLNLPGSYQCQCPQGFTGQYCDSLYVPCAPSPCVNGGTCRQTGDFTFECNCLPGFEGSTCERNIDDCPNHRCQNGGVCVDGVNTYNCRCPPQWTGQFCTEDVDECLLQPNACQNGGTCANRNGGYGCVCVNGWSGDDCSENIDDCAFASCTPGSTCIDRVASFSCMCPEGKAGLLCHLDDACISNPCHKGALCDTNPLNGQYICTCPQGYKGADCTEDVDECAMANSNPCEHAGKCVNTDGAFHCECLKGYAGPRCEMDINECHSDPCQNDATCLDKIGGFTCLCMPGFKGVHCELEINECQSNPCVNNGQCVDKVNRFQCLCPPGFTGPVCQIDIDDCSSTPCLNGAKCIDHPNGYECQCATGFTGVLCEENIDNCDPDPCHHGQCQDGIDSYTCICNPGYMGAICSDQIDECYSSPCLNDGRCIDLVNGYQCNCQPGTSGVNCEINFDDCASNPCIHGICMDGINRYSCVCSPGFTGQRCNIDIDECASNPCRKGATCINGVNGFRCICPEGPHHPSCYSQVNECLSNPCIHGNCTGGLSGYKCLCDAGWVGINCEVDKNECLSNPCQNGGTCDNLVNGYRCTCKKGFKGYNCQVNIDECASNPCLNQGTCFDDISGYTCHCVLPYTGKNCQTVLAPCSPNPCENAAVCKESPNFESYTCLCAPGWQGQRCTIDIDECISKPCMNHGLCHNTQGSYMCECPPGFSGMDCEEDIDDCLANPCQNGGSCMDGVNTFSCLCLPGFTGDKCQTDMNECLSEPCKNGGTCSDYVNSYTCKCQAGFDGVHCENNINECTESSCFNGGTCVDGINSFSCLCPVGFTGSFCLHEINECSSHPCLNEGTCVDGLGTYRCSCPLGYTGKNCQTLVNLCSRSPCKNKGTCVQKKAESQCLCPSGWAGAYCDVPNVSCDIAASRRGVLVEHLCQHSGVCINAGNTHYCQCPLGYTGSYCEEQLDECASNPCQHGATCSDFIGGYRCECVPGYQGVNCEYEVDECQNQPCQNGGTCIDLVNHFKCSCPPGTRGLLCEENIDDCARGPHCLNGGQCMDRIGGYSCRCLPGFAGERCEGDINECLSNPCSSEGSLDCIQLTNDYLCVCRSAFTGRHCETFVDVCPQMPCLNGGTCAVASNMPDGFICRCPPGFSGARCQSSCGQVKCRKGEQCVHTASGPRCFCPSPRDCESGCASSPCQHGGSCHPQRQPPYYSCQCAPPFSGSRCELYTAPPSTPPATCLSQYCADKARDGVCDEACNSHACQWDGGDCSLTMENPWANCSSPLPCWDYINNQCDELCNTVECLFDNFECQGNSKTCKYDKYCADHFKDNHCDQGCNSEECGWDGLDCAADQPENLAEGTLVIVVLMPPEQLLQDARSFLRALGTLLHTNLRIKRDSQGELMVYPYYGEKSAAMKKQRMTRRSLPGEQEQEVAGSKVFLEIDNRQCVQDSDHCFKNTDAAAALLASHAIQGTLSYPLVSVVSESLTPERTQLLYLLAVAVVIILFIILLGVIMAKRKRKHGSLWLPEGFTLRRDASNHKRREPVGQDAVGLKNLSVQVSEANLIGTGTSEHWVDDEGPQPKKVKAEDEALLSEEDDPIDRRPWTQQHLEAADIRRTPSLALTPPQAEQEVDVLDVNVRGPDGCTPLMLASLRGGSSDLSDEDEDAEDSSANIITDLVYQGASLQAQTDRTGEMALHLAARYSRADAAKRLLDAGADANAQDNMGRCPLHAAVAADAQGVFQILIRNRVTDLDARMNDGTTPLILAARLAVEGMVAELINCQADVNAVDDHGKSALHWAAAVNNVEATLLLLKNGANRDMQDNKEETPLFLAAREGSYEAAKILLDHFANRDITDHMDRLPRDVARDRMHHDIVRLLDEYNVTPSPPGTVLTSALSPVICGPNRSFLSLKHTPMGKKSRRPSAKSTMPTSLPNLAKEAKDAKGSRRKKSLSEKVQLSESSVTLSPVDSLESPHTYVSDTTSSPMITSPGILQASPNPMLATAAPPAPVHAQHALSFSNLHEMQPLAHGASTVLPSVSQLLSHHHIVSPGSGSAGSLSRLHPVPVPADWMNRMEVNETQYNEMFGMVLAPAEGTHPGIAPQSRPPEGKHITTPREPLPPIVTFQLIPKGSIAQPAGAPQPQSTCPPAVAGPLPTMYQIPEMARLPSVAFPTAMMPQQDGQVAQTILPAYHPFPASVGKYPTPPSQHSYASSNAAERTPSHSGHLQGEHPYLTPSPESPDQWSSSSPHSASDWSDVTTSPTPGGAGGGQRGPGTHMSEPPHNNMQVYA
# [6] = target: Pro-neuregulin-1, membrane-bound isoform (Homo sapiens) (UniProt Q02297); assay: small molecules binding neuregulin-1 protein – biochemical, small-molecule microarray, fluorescence 635/667, psychiatric disease protein project, primary screen (AID 1075); settings: NRG1 binding, 635 nm fluorescence, higher = more signal;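 also: score combines 667 nm spot fluorescence with signal to noise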
# Chain of Pro-neuregulin-1, membrane-bound isoform (Homo sapiens) (Q02297 whole entry, looked up, the tested form may be a part, canonical isoform): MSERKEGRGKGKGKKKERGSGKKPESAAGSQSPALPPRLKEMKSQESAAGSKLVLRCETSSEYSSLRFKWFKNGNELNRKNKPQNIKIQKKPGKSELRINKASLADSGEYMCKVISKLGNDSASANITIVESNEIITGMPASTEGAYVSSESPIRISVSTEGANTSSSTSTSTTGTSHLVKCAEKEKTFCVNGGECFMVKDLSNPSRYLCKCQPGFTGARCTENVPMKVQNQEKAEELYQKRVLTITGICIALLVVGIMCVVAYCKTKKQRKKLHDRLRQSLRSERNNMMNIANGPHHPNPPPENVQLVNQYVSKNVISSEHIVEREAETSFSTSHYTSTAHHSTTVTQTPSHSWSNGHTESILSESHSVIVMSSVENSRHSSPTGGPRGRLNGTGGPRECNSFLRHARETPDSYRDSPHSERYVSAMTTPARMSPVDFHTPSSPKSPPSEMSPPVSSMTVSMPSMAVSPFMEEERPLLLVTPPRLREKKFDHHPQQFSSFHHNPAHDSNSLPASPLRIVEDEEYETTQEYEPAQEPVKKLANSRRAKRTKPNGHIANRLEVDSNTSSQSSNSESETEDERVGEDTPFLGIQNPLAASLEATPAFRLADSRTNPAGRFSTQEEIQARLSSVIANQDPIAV
# [7] = test system: Neuregulin-1 EGF-like domain; assay: small molecules binding NRG1 EGF domain – biochemical, small-molecule microarray, 635 nm fluorescence, primary screen (AID 1081); settings: higher = more signal;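 also: binding of the protein to compounds printed on small-molecule microarray slides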
# [8] = FRG1 expression reporter modulators in myotubes – cell-based, C2C12 myotubes, firefly/Renilla luciferase, luminescence, FRG1 inhibition for FSHD, primary screen (AID 1084); settings: FRG1 promoter luciferase, higher = more signal, called active from +8 up or from −8 down
# [9] = small molecules captured by biotinylated probe aFST – biochemical, small-molecule microarray, fluorescence 635/667, stem cell growth factor project, primary screen (AID 1086); settings: higher = more signal;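 also: score merges 667 nm fluorescence with signal-to-noise of each printed compound spot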
# [10] = binders of probe aHhip on microarray, primary screen, stem cell growth factor project, biochemical, small-molecule microarray, fluorescence 635/667 (AID 1087); settings: higher = more signal;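 also: score merges spot fluorescence at 667nm with spot signal to noise ratio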
Compound,composite z-score [1],composite z-score [2],composite z-score [3],composite z-score [4],composite z-score [5],composite z-score [6],composite z-score [7],z-score [8],composite z-score [9],composite z-score [10]
O=C(NCCN1CCOCC1)[C@@H]1c2ccccc2C(=O)N(Cc2ccccc2)[C@H]1c1ccc(CO)cc1,0.39,-0.334,-0.175,-0.961,-0.913,1.77,1.1,-0.508 (inactive),-0.0557,-0.312
C=CCNC(=O)[C@H]1[C@@H]2C(=O)O[C@@H](c3ccccc3)[C@@H](c3ccccc3)N2[C@@H](c2ccc(OCCO)cc2)[C@]12C(=O)N(C(=O)OCCOC)c1ccc(C#Cc3ccc(OC)cc3)cc12,0.0886,0.91,-0.0252,0.713,0.897,0.671,1.12,0.0138 (inactive),0.111,-0.335
COCCCNC(=O)[C@@]1(Sc2ccc(C)cc2)CC(=O)N(Cc2ccccc2Cl)[C@@H]1c1ccc(CO)cc1I,0.386,-0.983,-0.191,-0.304,-0.911,1.08,0.449,-2.5 (inactive),-0.431,-0.0994
COc1ccc(NC(=O)O[C@H]2[C@@H]3OC(=O)[C@H](Cc4cccc(Br)c4)C/C=C/C[C@@H](Cc4cccc(Br)c4)C(=O)O[C@H]3[C@@H](OC)O[C@@H]2CO)cc1,0.0355,1.4,0.0929,0.579,0.935,0.558,0.453,3.13 (inactive),0.421,0.285
NC(=O)N1C(=O)C2C(C1=O)C1C=C(CCCO)C2C(C2CC2)N1Cc1cccc(OC(F)(F)F)c1 (stereo not given),-0.284,0.497,-0.139,-0.238,-0.22,1.95,1.3,0.0154 (inactive),-0.108,-0.122
C=C[C@@H](C)[C@H](O)c1ccc(OCCO)cc1,0.684,-1.91,-0.182,-0.84,-1.67,-0.0655,1.04,5.39 (inactive),-1.06,-0.236
COc1ccc([Si](C)(C)[C@@H]2[C@@H](CC(=O)N3Cc4ccccc4C[C@H]3CO)O[C@]3(C(=O)N(c4ccccc4)c4ccccc43)[C@H]2C)cc1,0.485,1.02,0.411,0.934,0.627,2.35,1.16,-3.5 (inactive),1.43,0.433
COC(=O)[C@@]1(Cc2ccc(F)cc2)[C@H]2c3cc(C(=O)N4CCCC4)n(C)c3C[C@H]2CN1C(=O)c1ccccc1,1.18,0.155,0.404,0.779,1.69,2.15,1.34,-0.234 (inactive),0.951,-0.0645
Cc1c(NC(=O)/C(C#N)=C/c2ccccc2Cl)c(=O)n(-c2ccccc2)n1C,-0.183,0.0711,-0.009,0.0417,0.935,0.888,1.12,0.311 (inactive),1.27,-0.139
O=C(O)[C@@H]1C[C@@H]2C(=O)N3CCC[C@H]3C(=O)N2[C@@H]1c1cccc(OCCO)c1,3.06,2.45,0.588,0.648,1.7,2.68,1.49,1.39 (inactive),3.21,1.1
O=C1C2C=CC(C(O)c3cccc(O)c3)N(Nc3ccccc3)C2C(=O)N1c1ccccc1 (stereo not given),-0.0667,-0.73,-0.0901,0.212,1.08,0.977,1.11,1.23 (inactive),0.35,-0.0003
CN1C(=O)C2C=CC(C(O)c3ccc(I)cc3)N(Nc3ccccc3)C2C1=O (stereo not given),0.131,0.238,0.0253,0.846,1.26,1.56,1.24,0.266 (inactive),0.942,0.142
O=C(NCC(O)CO)[C@@]1(CCS(=O)(=O)c2ccccc2)COC(c2ccc(OCCCO)cc2)=N1 (stereo not given in full),1.05,1.85,0.0729,0.25,1.45,2.12,1.41,-1.16 (inactive),1.1,-0.214
O=C1C2C=CC(C(O)c3ccco3)N(Nc3ccccc3)C2C(=O)N1c1ccccc1 (stereo not given),0.76,-0.79,-0.0767,-0.216,-0.331,0.944,1.08,0.64 (inactive),0.225,-0.134
O=C1N(CCS(=O)(=O)c2ccccc2)Cc2ccccc2[C@@H]2OC(c3ccc(OCCCO)cc3)=N[C@]12CCS(=O)(=O)c1ccccc1,0.215,0.675,0.115,0.507,1.66,1.46,1.39,-2.06 (inactive),1.18,0.0053
CC1CC/C=C\[C@H]2OC34C=CCN(C(C)(C)C)C(=O)[C@H]3N(C(CO)C(C)C)C(=O)[C@@H]4C2C(=O)O1 (stereo not given in full),-0.259,2.01,-0.141,0.323,-0.147,0.867,1.5,1.44 (inactive),-0.0219,-0.318
CC(C)c1ccc(NN2C(C(O)Cc3ccccc3)C=CC3C(=O)N(c4ccccc4)C(=O)C32)cc1 (stereo not given),0.0399,-0.0235,0.0116,0.408,1.5,1.76,0.593,0.0899 (inactive),1.36,-0.0645
CO[C@H]1O[C@H](CO)[C@@H](OC(=O)CCc2ccccc2)[C@H](OC(=O)c2cc3ccccc3[nH]2)[C@H]1OC(=O)c1cc2ccccc2[nH]1,-0.262,0.489,-0.0321,0.72,1.15,1.21,1.02,-0.3 (inactive),0.29,0.0596
COc1cc(CO)cc(I)c1O[C@H]1C=C(C(=O)NCCO)C[C@@H](NCC2CCCCC2)[C@@H]1O,-0.149,-0.422,-0.0506,0.542,0.481,0.579,0.652,-1.14 (inactive),0.638,0.0505
COCCOC(=O)N1C(=O)[C@@]2(c3cc(C#CC4=CCCCC4)ccc31)[C@H](C(=O)N1CCCCCCC1)[C@H]1C(=O)O[C@H](c3ccccc3)[C@H](c3ccccc3)N1[C@@H]2c1ccc(OCCO)cc1,1.77,0.399,0.316,0.5,0.891,0.455,1.1,1.06 (inactive),1.36,0.739
COCCCNC(=O)[C@@]1(c2ccc([N+](=O)[O-])cc2)CC(=O)N(C(C)C)[C@@H]1c1ccc(CO)cc1,0.135,-0.169,-0.059,-0.0621,-0.588,-0.714,0.539,0.195 (inactive),0.116,0.526
COCCOC(=O)N1C(=O)[C@@]2(c3cc(C#CC4(O)CCCCCC4)ccc31)[C@H](C(=O)N1CCN(c3ncccn3)CC1)[C@H]1C(=O)O[C@H](c3ccccc3)[C@H](c3ccccc3)N1[C@@H]2c1ccccc1OCCO,-0.215,0.825,-0.0195,0.452,1.08,0.239,1.05,0.041 (inactive),0.474,0.0515
O=C1O[C@H](c2ccccc2)[C@H](c2ccccc2)N2[C@H]1[C@@H](C(=O)Nc1nc3ccccc3s1)[C@]1(C(=O)Nc3ccc(C#CC4=CCCCC4)cc31)[C@H]2c1ccc(O)cc1,-0.384,0.255,-0.0281,0.352,0.747,1.44,1.1,-0.305 (inactive),0.845,-0.0994
CCCCCCCCCCC(O)C1C=CC2C(=O)N(C)C(=O)C2N1Nc1cc(OC)c(OC)c(OC)c1 (stereo not given),0.736,-0.157,-0.194,-0.873,-0.717,0.55,-0.199,0.507 (inactive),0.0296,-0.21
CCCCCN1CC=CC23O[C@@H]4C=CCOC(=O)[C@@H]4[C@H]2C(=O)N(CCO)[C@@H]3C1=O (stereo not given in full),0.388,0.483,-0.177,0.162,-1.27,1.6,1.48,-0.0097 (inactive),-0.455,-0.199
CC(=O)N1CC(C(O)C2C=CC3C(=O)NC(=O)C3N2Nc2ccc(Cl)cc2Cl)c2ccccc21 (stereo not given),0.856,-0.0312,0.203,0.925,1.28,1.7,0.727,0.425 (inactive),0.496,0.0854
C=CCOC(=O)[C@H]1[C@@H]2C(=O)O[C@@H](c3ccccc3)[C@@H](c3ccccc3)N2[C@@H](c2ccc(OCCOC(=O)[C@H]3C[C@H]4C(=O)N[C@@H](CCCCNC(C)=O)C(=O)N4[C@H]3c3cccc(OCCO)c3)cc2)[C@]12C(=O)Nc1ccc(I)cc12,0.276,1.01,-0.144,0.818,0.656,1.29,1.26,0.29 (inactive),2.65,0.215
NC(=O)[C@H]1[C@@H]2C(=O)O[C@@H](c3ccccc3)[C@@H](c3ccccc3)N2[C@@H](c2ccc(O)cc2)[C@]12C(=O)Nc1ccccc12,0.339,-1.11,-0.128,-0.171,-1.37,1.81,0.653,-0.977 (inactive),-0.442,-0.137
